Assay in all cases: NCI-60 one-dose screen, 48 h (100 = growth as untreated, 0 = no growth, -100 = all killed)
What all share (conditions): 10 µM unless noted

Experiment [1] deals with HCT-15 colon.
Experiment [2] relates to HT29 colon.
Experiment [3] relates to SNB-75 CNS.
Experiment [4] deals with SNB-19 CNS.
Experiment [5] has as its system U251 CNS.
In experiment [6] the test system is PC-3 prostate.
For experiment [7], the system named is SK-MEL-5 melanoma.
Experiment [8] has as its system UACC-62 melanoma.
Experiment [9] concerns LOX IMVI melanoma.
For experiment [10], the system named is SK-MEL-28 melanoma.
Experiment [11] deals with SK-MEL-2 melanoma.
For experiment [12], the system named is EKVX NSCLC.
For experiment [13], the system named is SN12C renal.
Experiment [14] relates to UO-31 renal.
In experiment [15] the test system is TK-10 renal.
For experiment [16], the system named is ACHN renal.
The subject of experiment [17] is CAKI-1 renal.
For experiment [18], the system named is A498 renal.
The subject of experiment [19] is CCRF-CEM leukemia.
Experiment [20] deals with MOLT-4 leukemia.

Growth data for eight molecules are collected here from PubChem BioAssay (NCI).

Compounds without any hit were thinned out: in the full panel of roughly 83,000, 20% have a hit.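 Each cell line was grown in a 96-well plate and treated with one concentration of compound for 48 hours. Values below 10 were considered active.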 Values without a mark were called inactive. Calls of active or inactive are those of the source.

For `O=C(/C=C/CN1CCCCC1)Nc1cc2c(Nc3ccc(F)c(Cl)c3F)ncnc2cc1OCCOC(F)F`, the growth was 7.81% (active) in [1]; 2.26% (active) in [2]; -12.1% (active) in experiment [3]; 40.9% in experiment [4]; 31.1% in [5]; 1.81% (active) in experiment [6]. For the same molecule, the growth in experiment [7] was 25.3%; in experiment [8], 34.1%; in experiment [9], 12.5%; in experiment [10], 48.6%; in [11], 36.1%; in experiment [12], 11.8%. For the same molecule, the growth in experiment [13] is 7.28% (active); in [14] it was 10.4%; in [15], 8.8% (active); in experiment [16] it was 5.75% (active); in [17], 5.99% (active); in [18] it was -21.7% (active). Also, the growth is 24.6% in [19] and 1.31% (active) in experiment [20].
Consider `CCN(CC)CCCNc1nc(C)cc(Nc2ccc3nc(C)cc(N)c3c2)n1`, for which the growth in experiment [1] is 105%; in experiment [2], 92.5%; in experiment [3], 90.9%; in experiment [4] it was 108%; in [5] it was 100%; in [6], 76%. Further, the growth in experiment [7] is 112%; in experiment [8], 117%; in [9], 95.6%; in experiment [10], 111%; in experiment [11], 36.1%; in experiment [12], 96.2%. Also, the growth is 94.7% in experiment [13]; 89.7% in [14]; 88% in experiment [15]; 101% in experiment [16]; 95.6% in [17]; 125% in [18]. Besides, the growth is 99.4% in experiment [19] and 112% in experiment [20].
Regarding `c1ccc2c(c1)Oc1ccccc1C2C1c2ccccc2Oc2ccccc21`, the growth in experiment [1] was 93.3%; in [2] it was 82.8%; in experiment [3], 86.2%; in experiment [4] it was 97.1%; in [5] it was 99.3%; in [6], 85.7%. Also, the growth in experiment [7] was 100%; in [8] it was 86.7%; in experiment [9], 86.5%; in experiment [10] it was 110%; in experiment [11] it was 92.6%; in experiment [12], 84.9%. The growth is 101% in experiment [13]; 73.5% in experiment [14]; 93.4% in [15]; 87.7% in experiment [16]; 74.5% in experiment [17]; 91.8% in experiment [18]. The growth in experiment [19] is 98.3%; in experiment [20], 79.5%.
With `CC(Br)C(OC(=O)c1ccccc1Cl)c1cc2c(cc1Br)OCO2` (stereo not given), the growth in experiment [1] was 86.9%; in experiment [2], 85.5%; in experiment [3] it was 67.4%; in [4], 93.7%; in [5], 95.9%; in [6], 82.8%. In addition, the growth was 87% in experiment [7]; 72.5% in [8]; 92.1% in experiment [9]; 94.5% in [10]; 90.4% in [11]; 76.6% in experiment [12]. In addition, the growth is 98.9% in experiment [13]; 49.1% in [14]; 82.1% in experiment [15]; 88.2% in experiment [16]; 70% in [17]; 88.5% in experiment [18]. The figures for the growth in [19] and in experiment [20] were 103% and 75.6%, respectively.
Turning to `COc1ccc(C(=O)N2CCN(C(=O)c3cc(OC)c(OC)c(OC)c3)CC2)cc1OCCCCOc1cc2c(cc1OC)C(=O)N1CCC[C@H]1C=N2`, the growth in [1] was 118%; in experiment [2], 45.8%; in experiment [3] it was 110%; in experiment [4], 99.4%; in [5] it was 101%; in experiment [6] it was 104%. Further, the growth in experiment [7] was 71%; in [8], 97.2%; in experiment [9] it was 106%; in experiment [10] it was 136%; in experiment [11], 31.9%; in [12] it was 113%. The growth in experiment [13] was 97.9%; in [14], 32.7%; in experiment [15], 157%; in experiment [16], 105%; in experiment [17] it was 81.4%; in experiment [18] it was 95.5%. For the same molecule, the growth in [19] is 86.4%; in experiment [20], 108%.
Turning to `O=C1CCCCN1CCCCC#Cc1ccccc1C#Cc1ccccn1`, the growth in experiment [1] was 94.7%; in experiment [2] it was 88.6%; in experiment [3], 91.9%; in experiment [4], 108%; in experiment [5] it was 88.9%; in [6], 95.1%. Moreover, the growth was 98.2% in experiment [7]; 83.9% in experiment [8]; 96.8% in experiment [9]; 110% in experiment [10]; 64.5% in experiment [11]; 106% in experiment [12]. Besides, the growth in [13] was 106%; in experiment [14] it was 42.2%; in experiment [15], 136%; in experiment [16], 86.4%; in experiment [17], 121%; in [18], 114%. Moreover, the growth was 74% in experiment [19] and 94.9% in experiment [20].
For the molecule `Cc1c(C(=O)NCc2ccccc2)[n+](=O)c2cc(F)ccc2n1[O-]`, the growth in experiment [1] is 111%; in experiment [2] it was 94.4%; in experiment [3], 76.7%; in experiment [4] it was 108%; in experiment [5], 102%; in [6], 81.9%. The growth was 86.7% in experiment [7]; 104% in experiment [8]; 97.4% in experiment [9]; 91.3% in [10]; 40.8% in experiment [11]; 114% in experiment [12]. The growth in experiment [13] was 103%; in [14], 39.4%; in [15], 138%; in [16] it was 102%; in [17], 79.7%; in [18], 101%. Moreover, the growth in experiment [19] was 52.5%; in [20] it was 130%.
With `CC(C)(C)c1cc(-c2nc3ccc(N4CCN(CCO)CC4)cc3[nH]2)cc(C(C)(C)C)c1O`, the growth in experiment [1] is -14.4% (active); in experiment [2], 4.47% (active); in [3], 67.2%; in experiment [4], 74%; in experiment [5], 16%; in experiment [6], 58.3%. For the same molecule, the growth is 74% in experiment [7]; 26.7% in experiment [8]; -35.5% (active) in experiment [9]; 61.2% in [10]; 81.8% in [11]; 92.9% in experiment [12]. The growth in experiment [13] was 85.8%; in [14], 72.4%; in experiment [15] it was 87.6%; in experiment [16], 89.2%; in experiment [17], 63.2%; in experiment [18] it was 86.1%. Also, the growth in experiment [19] is 29.5%; in [20] it was 32.9%.
